In PubChem BioAssay (Tox21):
Results filed as inconclusive are left out. Calls of active or inactive are those of the source. Calls come from the whole dose curve; as a rule, active = well fitted cell-killing curve with a large enough effect in the repeat runs; inconclusive = weak or mixed curves, or effect the other way; inactive = flat fitted curve, though single readings scatter.

Test: qHTS assay to identify small molecule antagonists of the retinoid acid receptor (RAR) signaling pathway - cell viability counter screen (AID 1159551); note: nearly all actives have a fitted effect of over 35% in size
Settings: C3RL4 cells viability, ATP luminescence (CellTiter-Glo), 6 h; series mostly up to 92.4 µM; activity change, negative = cytotoxicity: at the top concentration
From the text: U.S. Tox21 Program National Center for Advancing Translational Sciences [NCATS] NIH Chemical Genomics Center [NCGC] U.S. Environmental Protection Agency [EPA] National Institutes of Environmental Health Sciences [NIEHS] National Toxicology Program [NTP] U.S. Food and Drug Administration [FDA] Tox21 Assay Overview: All-trans Retinoic acid (atRA) is the potent natural metabolite of retinol and plays an important role in normal embryonic development and maintenance of cellular phenotype in adult animals. atRA is the activating ligand for the retinoic acid receptors (RARs) which form heterodimers with retinoid X receptors (RXRs) on the retinoic acid response element (RARE). Through activation of the RAR/RXRs nuclear receptors, atRA regulates the transcription of a large number of protein-coding genes and regulatory RNAs. Intracellular levels of atRA are controlled by the retinol signaling pathway (RSP) that regulates the biosynthesis and catabolism of atRA to maintain physiological levels. Chemicals that interfere with the RSP can cause abnormal intracellular levels of atRA and therefore are potential developmental toxicants. To assess compounds for the potential adverse effect on embryonic development through interfering with retinol signaling, a cell-based RARE luciferase reporter gene assay was used. C3RL4 cell line (OARSA/CFSAN/FDA, Laurel, MD) was used to screen Tox21 10K compound library for identifying inhibitors of the RSP. Also cytotoxicity was assessed by determining the viability of cells based on the quantitation of ATP.
Tox21 Assay Protocol Summary: C3RL4 cells were seeded at 1,000/well in 4 uL of assay medium into white solid 1,536-well tissue culture plates (Greiner Bio-One North America Inc. Monroe, NC) using a Multidrop Combi (Thermo Scientific, Waltham, MA) dispenser. After incubation at 37 C and 5% CO2 for an overnight, 23 nL of compounds dissolved in DMSO, positive control or DMSO only were transferred by a Pintool station (Kalypsys, San Diego, CA). One ul of 1 uM (final concentration) of Retinol was added right after the compound addition by using a Flying Reagent Dispenser (FRD) (Aurora Discovery, San Diego, CA). After 6 hr incubation at 37 C and 5% CO2, 5 uL of CellTiter-Glo reagent (Promega Corporation, Madison, WI) was added to each assay plate using an FRD. Luminescence was quantified on a ViewLux plate reader (PerkinElmer, Waltham, MA) after 30 min incubation at room temperature.
% is set by controls: 0 for no effect and ±100 for the full control effect.

Compound	outcome	activity change, negative = cytotoxicity
CON(C)C(=O)Nc1ccc(Cl)c(Cl)c1	inactive	
Nc1ccc(Br)cc1	inactive	
O=c1ccc(=O)[nH][nH]1	inactive	
CCCN(CCC)c1c([N+](=O)[O-])cc(C(F)(F)F)cc1[N+](=O)[O-]	inactive	
C1CN2CCN1CC2	inactive	
Clc1cccc(Cl)c1Cl	inactive	
Clc1ccccc1Cl	inactive	
C[C@]12CC[C@H]3[C@@H](CC[C@@]45O[C@@H]4C(O)=C(C#N)C[C@]35C)[C@@H]1CC[C@@H]2O	inactive	
O=c1[nH]c2ccccc2c(=O)o1	inactive	
O=[N+]([O-])c1ccccc1	inactive	
CN(N=O)c1ccccc1	inactive	
CCCCCCCCCl	inactive	
O=NN1CCCCCCC1	inactive	
C#CC(C)(C)NC(=O)c1cc(Cl)cc(Cl)c1	inactive	
CC(C)C#N	inactive	
CC1OC(C)OC(C)O1 (stereo not given)	inactive	
O=S(=O)(c1ccc(Cl)cc1)c1cc(Cl)c(Cl)cc1Cl	inactive	
CCC[CH2][Sn]([Cl])([Cl])[Cl]	inactive	
[O-][Cl+2]([O-])O	inactive	
ClCc1cccnc1	inactive	

Compound	outcome	activity change, negative = cytotoxicity
O=c1[nH]c(=O)[nH]c(=O)[nH]1	inactive	
C=CCO	inactive	
Nc1ccc(Cc2ccc(N)cc2)cc1	inactive	
OCCN(CCO)CCO	inactive	
CCN(CC)CCO	inactive	
C#CCN(C)[C@H](C)Cc1ccccc1	inactive	
O=NN1CCCC1		1.63% (inactive)
CC(C)(C)OOC(C)(C)C	inactive	
O=[N+]([O-])c1ccc(Oc2ccc(Cl)cc2Cl)cc1	inactive	
Cc1cccc([N+](=O)[O-])c1	inactive	
Oc1ccccc1Cl	inactive	
OC(O)C(Cl)(Cl)Cl	inactive	
NCCc1ccc(O)cc1	inactive	
CCOP(=S)(OCC)Oc1cnc2ccccc2n1	inactive	
ClCCBr	inactive	
CC(=O)C=C(C)C	inactive	
CC(Oc1ccc(Cl)cc1Cl)C(=O)O (stereo not given)	inactive	
O=c1n(Cl)c(=O)n(Cl)c(=O)n1Cl	inactive	
[N-]=[N+]=[N-]	inactive	
CC(C)(Cl)Cl	inactive	
